The target in assay [1] is Glucocorticoid receptor (Homo sapiens) (UniProt P04150). Description: GR-GFP Redistribution (AID 450;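 active = compounds whose dose series gives a full or clear partial fitted curve of increased nuclear translocation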; note: potency is the fitted concentration of half-maximal effect). The conditions noted are these: U2OS GR-GFP nuclear translocation, laser cytometry, 2 h.
The target of assay [2] is Mitogen-activated protein kinase 10 (Mus musculus) (UniProt Q61831). As to the kind of experiment: JNK3 AlphaScreen Assay (AID 530; active = well fitted curve in either direction with a large enough effect, not every such curve was filed as active;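 note: kinase came from lysate of stimulated human HepG2 cells; signal reports phosphorylation of biotinylated GST-cJun 1-79 at Ser73 with 10 µM ATP; % is set by controls: 0 for no effect and ±100 for the full control effect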). As to conditions: JNK3 lysate, c-Jun phosphorylation; series mostly up to 57.1 µM. Put shortly:
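Kinase buffer: 20 mM Tris-HCl pH 7.6, 10 mM MgCl2, 1 mM DTT, 0.1 mM Na3VO4, 0.01% Tween-20; ATP 10 uM. Substrate biotin-GST-cJun(1-79), enzyme from activated HepG2 lysates. Detection by Ser73 phospho-antibody AlphaScreen.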

The target of assay [3] is DNA dC->dU-editing enzyme APOBEC-3G (Homo sapiens) (UniProt Q9HC16). Description: qHTS for inhibitors of Vif-A3G interactions: Validation (AID 588379). Note: 0% is about no effect. As to conditions: Vif-A3G protein interaction assay; series mostly up to 46.1 µM. The method, boiled down: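 Yellow fluorescence (Ex 488, Em 500-530) of Vif-coexpressing HeLa A3G-eYFP cells, scanned by Acumen cytometer, reports blocked A3G degradation. Cells plated at 700/well overnight at 37 deg C before compound addition, then a further overnight compound incubation at 37 deg C.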

Assay [4] concerns Zika virus NS2B-NS3 protease. As to the kind of experiment: Primary screen GU AMC qHTS for Zika virus inhibitors (AID 1347154).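 Note: 0% = no-inhibitor control and -100% = no-enzyme control; nearly all actives have a fitted effect of over 70% in size.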 The conditions noted are these: Zika NS2B-NS3 unlinked protease, AMC fluorogenic substrate; series mostly up to 54.1 µM. The method, boiled down:
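Fluorogenic AMC-substrate cleavage by noncovalent NS2B-NS3 protease complex (25 nM, pH 8.0 Tris buffer with Tween 20) followed for 15 minutes at room temperature (~20% conversion). Percent inhibition from ex340/em450 signal change, fitted by 4-parameter Hill equation.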

Assay [5] in a line: Primary qHTS for small molecule stabilizers of the endoplasmic reticulum resident proteome: Secreted ER Calcium Modulated Protein (SERCaMP) assay (AID 1508630). Note: % is set by controls: 0 for no effect and ±100 for the full control effect. The conditions noted are these: SH-SY5Y GLuc-SERCaMP (Gaussia luciferase released on ER calcium loss) secretion, thapsigargin, luminescence; series mostly up to 38.4 µM. The method, boiled down: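 The SH-SY5Y reporter protocol was run at 3 concentrations up to 38.3 uM (primary) or 11 concentrations (follow-up): 16 h compound, 100 nM thapsigargin for 4 h, then extracellular luciferase luminescence.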

Assay [6] concerns the target Glucocorticoid receptor (Homo sapiens) (UniProt P04150). As to the kind of experiment: GR-EFC Redistribution (AID 451; calls by dose curve; note: potency is the fitted concentration of half-maximal effect). The conditions noted are these: CHO-K1 GR-EFC translocation, beta-gal luminescence, 2 h. Put shortly:
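Translocation of GR-ED fusion to nuclear EA restores b-gal, read by luminescence after 1 h room-temperature detection. Engineered CHO-K1 biosensor cells, 1,000/well, exposed 2 h at 37 C to titrations up to 46 uM final.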

For assay [7], the target named is Ubiquitin carboxyl-terminal hydrolase 1 (Homo sapiens) (UniProt O94782). As to the kind of experiment: Inhibitors of USP1/UAF1: Pilot qHTS (AID 504865).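 Note: rhodamine fluorescence freed from ubiquitin-rhodamine substrate followed over time; top concentration of the series differs between compounds; % is set by controls: 0 for no effect and ±100 for the full control effect; nearly all actives have a fitted effect of over 35% in size.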 As to conditions: purified USP1/UAF1, Ub-rhodamine cleavage fluorescence; series mostly up to 114 µM. The method, boiled down: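 Kinetic fluorescence assay: 1nM USP1/UAF1, 15 min compound preincubation, then 150nM Ub-Rho; 480/540 nm.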

Assay [8] in a line: NFAT Signaling Pathway (AID 444; active = well fitted curve in either direction with a large enough effect, not every such curve was filed as active;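 note: carbachol stimulus at about its EC50 of 1 µM final; % is set by controls: 0 for no effect and ±100 for the full control effect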). The conditions noted are these: Jurkat NFAT-bla M1, carbachol, beta-lactamase ratio, 5 h; at 17.2 µM (top of the series). Put shortly:
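Read-out: CCF4 FRET ratio (460 nm/530 nm) after 1 h RT dye loading, used for %activity and AC50 from titration series. Cells: Jurkat NFAT-β-lactamase/M1 line, treated with compound plus 1 uM carbachol for 5 h, 37 °C.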

Assay [9] can be described thus: Stat Signaling Pathway (AID 446; active = well fitted curve in either direction with a large enough effect, not every such curve was filed as active;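 note: ME-180 cervical cancer cells given 40 pM IL-6 alongside compound; SIE-controlled beta-lactamase reporter measured as 460/530 nm FRET emission ratio; % is set by controls: 0 for no effect and ±100 for the full control effect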). As to conditions: ME-180 (cervical carcinoma) SIE beta-lactamase reporter, IL-6 stimulated, 5 h; series mostly up to 38 µM. Put shortly: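 Overnight-plated ME-180 cells bearing a STAT Inducible Element beta-lactamase reporter; 5 h co-exposure to compound and 40 pM IL-6; values normalized to 300 pM IL-6 and 125 nM JAK inhibitor controls.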

The text below walks through data of PubChem BioAssay (NCATS).

Unmarked numbers belong to inactive results. Records with an inconclusive call do not appear. Active and inactive are the calls of the source. Unless noted, calls come from the whole dose curve; as a rule, active = well fitted curve in the direction sought with a large enough effect; inconclusive = small, poorly fitted or top-dose-only effect, or another doubt; inactive = no such curve, though single readings can be large; an effect the other way counts as inactive or inconclusive. Some results are limits rather than exact numbers.

Glucocorticoid receptor (Homo sapiens), sequence (P04150 whole entry, looked up, the tested form may be a part): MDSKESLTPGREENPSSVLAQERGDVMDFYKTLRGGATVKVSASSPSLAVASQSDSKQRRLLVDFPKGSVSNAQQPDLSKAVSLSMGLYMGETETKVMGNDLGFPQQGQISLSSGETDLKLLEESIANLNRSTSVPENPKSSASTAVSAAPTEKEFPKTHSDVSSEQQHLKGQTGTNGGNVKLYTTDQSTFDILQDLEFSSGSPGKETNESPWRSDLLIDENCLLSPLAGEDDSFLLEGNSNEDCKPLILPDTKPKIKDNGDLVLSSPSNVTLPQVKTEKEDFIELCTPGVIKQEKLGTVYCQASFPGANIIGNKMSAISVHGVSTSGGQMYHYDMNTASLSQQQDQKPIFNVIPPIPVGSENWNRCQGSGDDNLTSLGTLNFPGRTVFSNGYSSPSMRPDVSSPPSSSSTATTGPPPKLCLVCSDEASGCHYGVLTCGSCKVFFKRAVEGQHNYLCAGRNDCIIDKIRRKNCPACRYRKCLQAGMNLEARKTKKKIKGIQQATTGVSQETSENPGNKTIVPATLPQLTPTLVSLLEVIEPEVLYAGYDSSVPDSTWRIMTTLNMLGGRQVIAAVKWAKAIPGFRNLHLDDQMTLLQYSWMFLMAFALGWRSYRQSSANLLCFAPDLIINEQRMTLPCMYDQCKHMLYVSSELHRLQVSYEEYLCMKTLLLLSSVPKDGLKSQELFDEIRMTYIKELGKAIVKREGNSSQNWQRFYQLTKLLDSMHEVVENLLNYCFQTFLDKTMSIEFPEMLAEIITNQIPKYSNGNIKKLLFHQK
DNA dC->dU-editing enzyme APOBEC-3G (Homo sapiens), sequence (Q9HC16 whole entry, looked up): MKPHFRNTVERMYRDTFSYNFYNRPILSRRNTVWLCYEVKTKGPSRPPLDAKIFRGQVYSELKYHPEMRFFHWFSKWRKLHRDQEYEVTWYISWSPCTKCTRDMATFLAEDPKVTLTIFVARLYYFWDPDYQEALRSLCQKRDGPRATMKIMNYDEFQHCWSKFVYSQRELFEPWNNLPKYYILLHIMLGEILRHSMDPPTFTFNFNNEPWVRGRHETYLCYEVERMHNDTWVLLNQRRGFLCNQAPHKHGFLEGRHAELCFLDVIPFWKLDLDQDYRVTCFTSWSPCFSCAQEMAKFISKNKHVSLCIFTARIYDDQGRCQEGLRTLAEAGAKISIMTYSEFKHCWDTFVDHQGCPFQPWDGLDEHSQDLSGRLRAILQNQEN
Ubiquitin carboxyl-terminal hydrolase 1 (Homo sapiens), sequence (O94782 whole entry, looked up): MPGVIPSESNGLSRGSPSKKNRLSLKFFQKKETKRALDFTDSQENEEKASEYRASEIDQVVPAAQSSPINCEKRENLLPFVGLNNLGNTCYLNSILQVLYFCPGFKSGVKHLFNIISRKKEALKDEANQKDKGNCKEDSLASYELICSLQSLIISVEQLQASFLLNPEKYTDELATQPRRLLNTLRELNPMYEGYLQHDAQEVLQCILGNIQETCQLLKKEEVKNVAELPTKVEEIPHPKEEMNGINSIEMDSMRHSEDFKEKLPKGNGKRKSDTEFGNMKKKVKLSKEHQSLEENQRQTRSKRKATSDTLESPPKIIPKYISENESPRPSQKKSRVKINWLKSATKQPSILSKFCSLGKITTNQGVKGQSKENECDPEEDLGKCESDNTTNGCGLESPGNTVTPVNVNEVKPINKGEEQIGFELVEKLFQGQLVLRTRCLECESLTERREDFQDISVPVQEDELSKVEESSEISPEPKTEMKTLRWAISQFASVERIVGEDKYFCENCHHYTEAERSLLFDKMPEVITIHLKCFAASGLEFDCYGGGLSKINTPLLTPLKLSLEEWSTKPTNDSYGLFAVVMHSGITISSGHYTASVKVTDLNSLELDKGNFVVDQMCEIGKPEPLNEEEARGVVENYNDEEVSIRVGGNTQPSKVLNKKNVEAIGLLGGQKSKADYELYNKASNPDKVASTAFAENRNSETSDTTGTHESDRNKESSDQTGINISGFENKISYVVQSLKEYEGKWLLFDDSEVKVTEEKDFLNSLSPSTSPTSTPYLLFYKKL

Turning to `C#CCN1C(C)=C(C(=O)CCO)[C@@H](c2cccc(-n3oo3)c2)C(C(=O)OC)=C1C`, the Potency in [1] was more than 46 µM. The result in assay [2] was inactive. For the same compound, the Potency result in [3], in assay [4] and in assay [5] was “inactive” each time.
For `O=C(/C=C\c1ccc(Cl)cc1)N[C@@]12CCC(=O)[C@@H]3Oc4c(O)ccc5c4[C@@]31CCN(CC1CC1)[C@@H]2C5`, the Potency in assay [1] was 1.63 µM (active); in [6] it was more than 46 µM. In addition, the outcome in assay [2] was inactive. The Potency result in assay [7], in [4] and in assay [5] was “inactive” throughout.
Regarding `CCOC(=O)c1cc2c(cn1)[nH]c1ccccc12`, in [8], the activity change, negative = inhibition was 26.1%. Besides, in [9], the call was inactive. Besides, in [1], the Potency is more than 20.6 µM. Besides, the Potency result in [4] and in assay [5] was “inactive” in each case.
